# Screen size: about 53,000 sequences; about 3,700 (7%) were called active. This is one part of a sample in which actives are shown more often than they occur. Unmarked numbers belong to inactive results.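 The calls were made as follows: active = gene knockdowns whose robust z-score for IL-1 alpha signal is at least 2 or at most -2, so actives lie on both sides; inactive = the rest.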
# Assay: Components of the Cytosolic LPS Sensing Pathway: Gene Identification via Genome-wide siRNA Screen
# Conditions: RAW264.7 macrophages, IL-1a HTRF, actives lie on both sides, screened at 100 nM (by protocol), cells primed 5 h with Pam3CSK4 first
# Text: Non-canonical inflammasome activation by cytosolic LPS is a critical component of the host response to Gram-negative bacterial infection, however we lack a comprehensive understanding of the cellular processes that control this pathway. Here we describe a genome-wide siRNA screen to identify genes regulating the mouse macrophage IL-1 alpha response to cytosolic LPS.
# RAW264.7 cells were maintained in complete DMEM media, comprising DMEM with 4.5 g/L glucose, 10% FBS (Gemini Bio-Products, West Sacramento, CA), 2 mM Glutamine (Lonza) and 20 mM HEPES (Lonza), hereafter complete DMEM.
# The RNAi screen was conducted in 384-well format using the Ambion Silencer Mouse Genome siRNA Library (#4391425), which consists of three unique, nonoverlapping, nonpooled siRNAs for each of 17,000 gene targets. siRNA reagents ([…]) were stamped into 384-well white flat-bottom microplates (Corning, 3570) using a Velocity11 VPrep liquid handling system (Agilent) integrated into a BioCel robotic platform (Agilent) in columns 1-22, leaving columns 23-24 empty for negative (Ambion, Negative control #1) and positive (mouse Casp4) controls, respectively. The median value of each plate's negative control column was used to normalize sample wells, and the positive control was used to assess transfection efficiency and assay performance.
# Lipofectamine RNAiMAX Transfection Reagent ([…]; Invitrogen) was added in […] serum-free, antibiotic-free media to plate wells using a Thermo Scientific Matrix WellMate and Microplate Stacker. Plates were incubated for 45 min at room temperature to allow for the sufficient formation of siRNA-lipid complexes. Cells were seeded at a density of 1x10^4 cells per well in 20 microL media containing 20% (vol/vol) FBS without antibiotics. The final concentration of siRNA in each well was 100 nM. Cells were cultured for 48h at 37 degrees C in 5% CO2 before addition of […] of TLR ligand Pam3CSK4 for 5 hours. The medium was then removed, replaced with […] growth media and cell were transfected with […] of LipidA and TransIT-TKO (Mirus) for 24 hour. At the end of the LipidA treatment, […] of supernatant was transferred to a 384 Greiner Bio-one non-binding low volume plate and […] of IL-1a HTRF reagent (Cisbio, 62MIL1APEH) was added and incubated at room temperature overnight. The plates were read on an EnVision plate reader (PerkinElmer). Cell viability was measured by adding 20ul Cell Titer Glo to the original plate and running a luminescence read on the EnVision. The quantified IL-1a signal for each siRNA gene-targeted well was divided by the median of the negative control wells and multiplied by 100 to achieve a negative control normalized value for each well/siRNA. This normalized value was then used to generate a robust z-score by first taking the log of each value and then by subtracting the median and dividing by the […].
row,Sequence,z-score
1,GCAACUUGUUAGUGGACUCTT against Olfr620,-1.08
2,GCAACGUGGUCUAUGAAUUTT against Disp2,-0.694
3,GGACAAAAAAAUAGAAGGATT against Rrbp1,0.344
4,GGUGAACUGGUCUACAACATT against Muc2,0.34
5,GGAAUUUCACUAACCUUAGTT against Tert,1.55
6,GGACAACGAUAGCUAACCUTT against Tmem63a,0.453
7,GGCUUUGUCUUGAAUGGCUTT against Adgre1,-1.11
8,GGUUAUAAACCAGAAGAGUTT against Mill2,0.807
9,GGAAGUUAGCUCCUAAAUATT against Pirt,-0.383
10,GCCAAGGUGCAGAUAAGGUTT against Rhox7a,2.6 (active)
11,GGUAAUCGUGUAUUCAUAUTT against Dph5,-0.327
12,GAUGUACGAUCUGGUGGUGTT against Exosc6,2.73 (active)
13,GCCUCUGAUGUAAACAGGATT against Nr2c2ap,0.883
14,CCAAUAAGGCAUAUGUUUUTT against Scarb2,-0.608
15,GCUCUCAGAUGACAUCACUTT against Supt5,-2.43 (active)
16,GCACUCAAGGUUUUACUGUTT against Satb1,-0.356
17,GCCGGAACAUCCAGAAUAGTT against Cpeb2,-0.644
18,GCGAUGCUGGCAAGUAUGUTT against Robo1,0.45
19,UUUAAGGAUCUCGUGCGAATT against Olfr809,-0.12
20,GGGAGAAAAAGGCAUUUUUTT against Them5,0.46
21,GGUCUACGCGCUCUAUGAATT against Gpr150,-1.03
22,GGUGAUGAUGAUGUCUUUGTT against B3gnt7,1.93

row,Sequence,z-score
1,CCACUUGUAGACUUGAUUUTT against Jag1,0.618
2,GGGAAUCAUGAUAUGUUUCTT against Tmem186,-0.217
3,GGAAUAUGACUACAUGAAATT against Calu,-0.0124
4,CGAAGAUUACCUUUCAAGATT against St6galnac3,0.371
5,GGAUUUUUCCAUAAAAACCTT against B3galnt1,1.04
6,GGGCCAAGAUACCAAGAGUTT against Spout1,-2.71 (active)
7,CCCUACUAUUGACGAAAACTT against Hpn,1.66
8,GGAAUAUCACCAAACCAAATT against 2310057J18Rik,-1.08
9,GCCUACGAGGACAGUACAATT against Mst1r,1.16
10,CCGAGCUAGAUCAGCUAUUTT against Mertk,-1.45
11,AUUCGGGAAAAUUUUAGACTT against Rbfox3,-0.171
12,CCAGAAUGUAAACUUGGUCTT against Trpv6,0.0508
13,GGAAGAACGACAAGAACAUTT against Tgfbr2,1.02
14,GGUCAUUCACAAGUCCUUUTT against Serpinb6b,0.863
15,GCUGGCUUUGAUUUAUGGATT against Prkar1a,5.06 (active)
16,GGACUUCAACUUGAUGGAGTT against Add2,2.02 (active)
17,CCCGGUAUUAAAUUUAAUGTT against Aox4,0.807
18,GGUGUCUGAUUCUAACAUATT against Catsper4,0.589
19,CCGUUGUAUAUACCAGUAUTT against Syt1,0.218
20,GGACUUCUUCACCAUCUGGTT against Lcat,-1.3
21,GGCCACAUUGUCCUAUCAGTT against Cdh16,0.0595
22,GGGAUUUUUGAAACUGAAGTT against Glod4,-2.78 (active)

row,Sequence,z-score
1,GGUCAUGCAGGUUUUGAAUTT against Snd1,1.9
2,CCAUAGUUGAUGGAAGAUATT against Shld2,-0.847
3,GGAGAAAGCCUUCCAAUUUTT against Kel,-0.273
4,CCUUUACGUUUCUGUGUCUTT against Slc37a4,-1.19
5,GGUUGAUGCCAUGAAGUCCTT against Acyp2,-1.22
6,GGGCAUAUUUGGAAUCUGATT against Rtn4,2.51 (active)
7,GCCCAAACGAAAAAUGGCCTT against Abl1,2.95 (active)
8,CGGCAAAAUUAGCUAUUCATT against Exosc4,0.489
9,GGAGAGCAGUGAUAACCAGTT against Cracd,2.06 (active)
10,AGCAGAAAAAGGAAGGCCATT against Xlr3c,0.733
11,GCCUAGACCUAAGCAUAGCTT against Prpmp5,0.228
12,GCCUCCUUUGCUUCAUUUCTT against Fcer1g,1.83
13,CCAGACAUGAAACUUGUAUTT against Mms19,-0.165
14,CCAACAAUGAUUAAUCAGCTT against Meis1,-1.38
15,GCUAAUACGAUUUACUUUGTT against Cntn6,0.586
16,GGUCUGUAUGUCAUUUAUCTT against Ywhag,-0.208
17,CGAUUACUACAUAAUUGCCTT against Efnb3,1.63
18,GGAAUCUCGGAGGAAAACUTT against Hyou1,1.99
19,GCUCCCAAGUUUACCCAGCTT against Mybphl,0.505
20,GGAAGAGCUGCUGAAUUCATT against Mthfd2,0.052
21,GGAUGACAAGGUUAAGCUATT against Golm2,-0.0855
22,GGAAAUCUAUUUCAUUGACTT against Zcchc10,0.956

row,Sequence,z-score
1,GCUGAAAUAUGUGAGAGCATT against Sdcbp,0.016
2,GCAUACAAGACCGUGAUCATT against Psmc4,-2.03 (active)
3,GCUAUUGGUGCUUCAGUCCTT against Rtel1,-0.458
4,GGAGAAACAUCAAUUGCACTT against Thbs2,-0.0207
5,CGGUUUAACAGCAAGGGUATT against Sec61a1,-2.75 (active)
6,GGCUGAGUGAAUUGGGAAUTT against Olfr419,1.28
7,GGAUUUGUGUCCAUCGUGCTT against Olfr66,0.00905
8,GGUGUUCCUGGUGAAGCAATT against Camk1g,0.875
9,CGGACAUAGUCCAUCAUUCTT against Aig1,1.47
10,GCAGCUUUAGGUCCAUUCGTT against Pkd2l2,-0.696
11,CCUGGAAACUAUUUUGAUGTT against Katnal2,0.0379
12,GGGAGAGCUGGCUAAAUGATT against Sptbn4,-0.956
13,GGAAAAGAUAACUCAGACATT against Hrg,0.727
14,CGGUGCACAACGUACCAAUTT against Srxn1,-0.0189
15,CGAAUACUACGCCAAGAUUTT against Abca2,-0.867
16,CCGGUAAUGAGUUCAAGUGTT against Arsa,1.12
17,GCAUGAAUUGUGGAAGAGATT against Csnk1a1,2.71 (active)
18,CCUUCAUUGGUUAGCAUGUTT against Rbl2,-0.424
19,GCAUCCAUCAAAUCAAAAUTT against Met,3.03 (active)
20,CCCAGAGCAUGCCAUCAACTT against Orm3,-0.38
21,CCCUUUUGUUUAGCUGAUCTT against Glrp1,-2.14 (active)
22,GGAGUAGUAGCUGAAUUUGTT against Abcc3,0.317

row,Sequence,z-score
1,CCCAGUUGCUGUUCUUGACTT against Defb40,0.553
2,CCUGAGACAUACUUAAUGUTT against Anapc10,0.747
3,GGAGAACUUCAGUGAGUCCTT against Ambp,-2.43 (active)
4,GCCGAUGACACUAUCUACCTT against Cryz,0.465
5,CGGGCUCUUGUAGAUUUCATT against Ccdc86,3.22 (active)
6,GCAAUUACCAGUAUGCUACTT against Tbx19,0.914
7,GGCAGAAAGAUUAUGAGUUTT against Gpr171,2.35 (active)
8,GGACCUAUUACCUCAAUGATT against Spatc1l,-2.59 (active)
9,CGUUUCAACAAGCUCGUGUTT against Rbmxl2,1.02
10,CCCGAGACCAUUAAUGAUUTT against Snx3,-0.306
11,GGGUCACCCAUUAUUUUAUTT against Phyhip,-0.899
12,GGGAGACCCAAUGUCAUCATT against Dtx3,-1.25
13,GGCCACAGAGCCAAAGAUUTT against Cdca7,0.808
14,GGAAAAGGAGGUGGUACUGTT against Acan,0.743
15,GGGAAGUAGCCAUCACACCTT against Ttbk1,0.768
16,CCUUCUUGUGGGAGUGAAATT against Chodl,-0.0597
17,CGGCGUAUGAGGAUUGGUUTT against Atp8b1,-0.739
18,GGACAAGAAAAAGUCCAGATT against Dhx38,-1.17
19,GGAUUGUUAGCAAAGAAAGTT against Aco1,-0.0776

# Source: PubChem BioAssay AID1508600 (Functional Genomics Laboratory (NCATS/FGL), 2020)
